# A number with no mark means an inactive call.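 How the source made its calls: active = MAPPIT score above the 99th percentile of random reference set scores in the same batch; inactive = at or below it.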
# B1: sw (protein)
# chain: MDRKAELERKKAKLAALREEKDRRRREKEIKDMEEAAGRIGGGAGIDKDQRKDLDEMLSSLGVAPVSEVLSSLSSVNSMTSDNSNTQTPDASLQATVNGQSGGKKQPLNLSVYNVQATNIPPKETLVYTKQTQTTSTGGGNGDVLSCHSSPLSGYMEDWWRPRKAHATDYYDEYNLNPGLEWEDEFTDDEESSLQNLGNGFTSKLPPGYLTHGLPTVKDVAPAITPLEIKKETEVKKEVNELSEEQKQMIILSENFQRFVVRAGRVIERALSENVDIYTDYIGGGDSEEANDERSHARLSLNRVFYDERWSKNRCITSMDWSTHFPELVVGSYHNNEESPNEPDGVVMVWNTKFKKSTPEDVFHCQSAVMSTCFAKFNPNLILGGTYSGQIVLWDNRVQKRTPIQRTPLSAAAHTHPVYCLQMVGTQNAHNVISISSDGKLCSWSLDMLSQPQDTLELQQRQSKAIAITSMAFPANEINSLVMGSEDGYVYSASRHGLRSGVNEVYERHLGPITGISTHYNQLSPDFGHLFLTSSIDWTIKLWSLKDTKPLYSFEDNSDYVMDVAWSPVHPALFAAVDGSGRLDLWNLNQDTEVPTASIVVAGAPALNRVSWTPSGLHVCIGDEAGKLYVYDVAENLAQPSRDEWSRFNTHLSEIKMNQSDEV
# B2: Dpit47 (protein)
# chain: MKQMAAQKAWTDEERLELAAQLDAELDAFIDGLEKKRYEEGWPEDRWQEEMDKHPFFMKRAPQPGDDVHPMFEGLQKLKYDPEENTRDELALNYKEDGNFYMKHKKFRMAIYSFTEGIKTKTDNPDVLAVLYNNRSAAHFFIKNYRSSLSDAQRALFYKPDYTKARWRSAQCAYELERFDLCTQMCEELLEVDVDNEVAIALLHKNKMKKLEIERNQRKEAAEAKRRLTRFHRLRDAIEQRAIKFDDQKVGKKDVLSEELLYPKFLPLEDHPVHLDEDGSTLIWPAAFSYPEFLYSDFYQQLPETTTMRDCLATLLTEKLPYDKAHNYRLGNVHVYYENRKVGCVHKVDEEKQLAEIIAEKGFFVSGGALLFYVVHKDSRVEQEFINERRRPMVYS
# B3: Nin (protein)
# chain: MEVSADPYEQKLYQMFRSCETQCGLLDEKSLLKLCSLLELRDQGSALIASLGGSHQLGVSFGQFKEALLNFLGSEFDGNTSSGFIERSLVITDEPLNNTYIESPPESSDREVSPKLVVGTKKYGRRSRPQQGIYELSVTDSDNTDEDQLQQQQNQRSLNGCDELGVQVQRSSSQSDLPGSRRLRSVHTSGSKLKRCASLPARRKMNSNTTGATTSPTAAAKLKQLSIQSQAQHSSSVESLDTVTPQQLETISVHSIMEAWELASIPNTRNLLHVLGFDEEEEVNLQQLTKALEEELRGIDGDHEQSNMLRALAALQATELGNYRLAYRQQHEENLKLRADNKAANQRVALLAVEVDERHASLEDNSKKQVQQLEQRHASMVREITLRMTNDRDHWTSMTGKLEAQLKSLEQEEIRLRTELELVRTENTELESEQQKAHIQITELLEQNIKLNQELAQTSSSIGGTPEHSPLRPRRHSEDKEEEMLQLMEKLAALQMENAQLRDKTDELTIEIESLNVELIRSKTKAKKQEKQEKQEDQESAATATKRRGDSPSKTHLTEESPRLGKQRKCTEGEQSDASNSGDWLALNSELQRSQSQDEELTSLRQRVAELEEELKAAKEGRSLTPESRSKELETSLEQMQRAYEDCEDYWQTKLSEERQLFEKERQIYEDEQHESDKKFTELMEKVREYEEQFSKDGRLSPIDERDMLEQQYSELEAEAAQLRSSSIQMLEEKAQEISSLQSEIEDLRQRLGESVEILTGACELTSESVAQLSAEAGKSPASSPISYLWLQSTIQEPAKSLADSKDEATASAIELLGGSPSHKTASRNNLTTSETSIFSTTPFESSQSGPSPTNSGNSNAYGANPGPAPISKPKRSQSPQQAAASEGEIADCETSSTASGKSFESNSKTSCLSHEKCSSPSALKEELKRLKFFELSLKEQIKDLSLQRDGLVMELQQLQEARPVLEKAYARTTHPTLQQRLNQLELRNRHLQNVIKQQQHYTESLMQQSWRQHQVELNDLHSRIETQGVLLADQTQRLQSADILVKDLYVENSHLTATVQRLEQQRARVNLIHQQQQQQRLVGGGLPGMP
# B4: poly (protein)
# chain: MATSVLLACGLNEQKLPGFVHISEESNVDASFLISCVLGQRLRISNAGTLLVCLQHHYQHYFNAGMRLGYNTNIFQGKTLGVIDVLSDMAGEGLASKWLTNTEGQTLTDQLVEDIRAQVERNYASRNSYTVLIDNLSILFNLGASKLQVQQFCQDLAALGKEREKLTVITKLSNSDIYQLTDNNVAKLGQVRIQVLRLKSGVFREVDGKLLIERVLDEGNYACEETRKEVLYKVNDRNVKVFAPGEIGVKV
# B5: Treh (protein)
# chain: MFKLPTISLLLVSWSCLVALSQAKTYSLPDLTTDYNNAIPVDEEEAQDPFASCKIYCEGNLLHTIQTAVPKLFADSKTFVDMKLNNSPDKTLEDFNAMMEAKNQTPSSEDLKQFVDKYFSAPGTELEKWTPTDWKENPSFLDLISDPDLKQWGVELNSIWKDLGRKMKDEVSKNPEYYSIIPVPNPVIVPGGRFIEFYYWDSYWIIRGLLYSQMFDTARGMIENFFSIVNRFGFIPNGGRVYYHGRSQPPLLTGMVKSYVDFTNDDKFAIDALDTLEHEFEFFVNNHNVTVKNHSLCVYRDSSSGPRPESYREDVETGEEFPTDEAKELHYSELKAGAESGMDFSSRWFISPTGTNDGNRSALSTTSIVPVDLNAYLYWNAKLIAEFHSKAGNTKKVTEYETKAEKLLLGIQEVLWNEEAGVWLDYDMINQKPRDYYTPTNLSPLWVKAFNISESEKISASVMAYIERNKLDSFPGGVPNTLSYTGEQWDAPNVWAPMQYILVEGLNNLNTPEAKNMSLKWATRWVKTNFAAFSKDRHMYEKYNADEFGVGGGGGEYEVQTGFGWSNGVIIEWLSKHGRDISIGSGCGCLAGEKRQ
# Key:
# Assay in all cases: MAPPIT interaction score (arbitrary units); higher = stronger binary interaction signal, active = hit call of the paper
# CG13069 = conditions: pair source set: RRS
# DCTN1-p150 = conditions: MAPPIT configuration: N-N; pair source set: Lit-BM-16
# ctp = conditions: pair source set: Lit-BM-16
# CG13843 = conditions: MAPPIT configuration: N-C; pair source set: screen_3
# Os-C = conditions: MAPPIT configuration: N-N; pair source set: RRS
# CG13476 = conditions: MAPPIT configuration: N-N; pair source set: Lit-BS-16
# CG9795 = conditions: MAPPIT configuration: N-N; pair source set: Curagen_high_conf
# CG1316 = conditions: MAPPIT configuration: N-N; pair source set: Curagen_high_conf
# CG13560 = conditions: MAPPIT configuration: N-N; pair source set: Finley_Y2H
# 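Further: HEK293T cells with Epo stimulation, STAT-responsive firefly luciferase reporter, fold induction versus unstimulated cells divided by the larger fold induction of two negative controls lacking either bait or prey.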
binder,measurement,setting,value
B1,MAPPIT interaction score,CG13069; MAPPIT configuration: N-C,-0.364
same,MAPPIT interaction score,CG13069; MAPPIT configuration: N-N,0.421
same,MAPPIT interaction score,DCTN1-p150,1.87
same,MAPPIT interaction score,ctp; MAPPIT configuration: N-C,1.37
same,MAPPIT interaction score,ctp; MAPPIT configuration: N-N,1.75
B2,MAPPIT interaction score,CG13843,3.75 (active)
same,MAPPIT interaction score,Os-C,1.52
B3,MAPPIT interaction score,CG13476,0.125
same,MAPPIT interaction score,CG9795,4.19 (active)
B4,MAPPIT interaction score,CG1316,0.569
B5,MAPPIT interaction score,CG13560,-0.19
